Sampled rows, rich in hits. Any-hit rate of the full collection: about 6.7%.
Anthrax LF inh2 = blocks Bacillus anthracis lethal factor protease; P15917; multiplex microsphere protease cleavage assay, LF; inhibition, % at 10 µM; actives 0.12% (n = 360,000); also: plate controls were buffer without enzyme for full effect and enzyme alone for no effect
Target sequence (P15917 whole entry, looked up): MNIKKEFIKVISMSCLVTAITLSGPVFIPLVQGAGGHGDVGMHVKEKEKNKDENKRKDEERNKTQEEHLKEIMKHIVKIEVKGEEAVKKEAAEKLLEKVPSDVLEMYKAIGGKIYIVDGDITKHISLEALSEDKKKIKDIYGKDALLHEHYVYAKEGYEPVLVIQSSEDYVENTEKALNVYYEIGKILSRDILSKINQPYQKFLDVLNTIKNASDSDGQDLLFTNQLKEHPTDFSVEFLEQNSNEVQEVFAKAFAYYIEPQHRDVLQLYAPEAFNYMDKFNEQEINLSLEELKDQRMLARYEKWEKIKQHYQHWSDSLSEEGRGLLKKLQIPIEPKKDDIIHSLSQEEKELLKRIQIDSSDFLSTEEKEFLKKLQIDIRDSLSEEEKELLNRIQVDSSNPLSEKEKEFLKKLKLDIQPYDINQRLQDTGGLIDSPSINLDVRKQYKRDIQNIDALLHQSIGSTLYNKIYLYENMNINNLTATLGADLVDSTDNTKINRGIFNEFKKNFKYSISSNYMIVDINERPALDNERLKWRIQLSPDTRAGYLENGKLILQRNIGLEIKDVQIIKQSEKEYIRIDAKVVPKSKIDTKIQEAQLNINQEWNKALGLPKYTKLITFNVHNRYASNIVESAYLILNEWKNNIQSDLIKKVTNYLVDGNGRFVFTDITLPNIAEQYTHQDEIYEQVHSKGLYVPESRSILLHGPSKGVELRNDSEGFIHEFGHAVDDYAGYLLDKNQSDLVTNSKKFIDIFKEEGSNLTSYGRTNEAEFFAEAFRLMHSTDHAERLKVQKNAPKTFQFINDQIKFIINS
Autofluor counter = counter-screen for toxin protease inhibitors: compound fluorescence | actives 3.1% (n = 360,000) | fluorescence intensity (concentration not given with the values) | compound autofluorescence counterscreen, microsphere flow cytometry; hits give high values; in the data active = fluorescence intensity above about 16000; inconclusive = no clear call, values can overlap the other calls
BoNT-F LC inh = BoNT F light chain protease inhibition; Multiplex microsphere protease cleavage assay, flow cytometry; inhibition, % at 10 µM; actives 0.22% (n = 360,000); in the data active = inhibition above about 35%, passing the limit was not always enough; inconclusive = no clear call, values can overlap the other calls; also: plate controls were buffer without enzyme for full effect and enzyme alone for no effect
GDH-TPI inh = counter-screen for M. tuberculosis FBA inhibitors: GDH-TPI coupled enzymes; GDH-TPI coupled enzyme counterscreen, NADH absorbance; inhibition, % at 4.8 µM; actives 1.2% (n = 360,000); in the data active = inhibition above about 30%;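 also: 0% = DMSO wells and 100% = wells lacking the enzyme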
FBA Mtb inh = Mtb fructose-bisphosphate aldolase inhibition | P9WQA3 | purified M. tuberculosis FBA, fluorescence read-out | inhibition, % at 1 µM | actives 2.3% (n = 360,000) | AID 588726; in the data active = inhibition above about 27%;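 also: 0% = vehicle and 100% = reference inhibitor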
BoNT A protease = BoNT A light chain protease inhibition; multiplex microsphere protease substrate cleavage, flow cytometry; inhibition, % at 10 µM; actives 0.17% (n = 360,000); AID 588499; also: plate controls were buffer without enzyme for full effect and enzyme alone for no effect
Active calls of the source: *; ? = inconclusive; / = no result given; + = active, no number. Rule as the data show it, unless noted: active = inhibition above about 30%; inconclusive = no clear call, values can overlap the other calls; inactive = below that.

SMILES	Anthrax LF inh2	Autofluor counter	BoNT-F LC inh	GDH-TPI inh	FBA Mtb inh	BoNT A protease
CCc1cc(C(=O)Cc2cnn(-c3ccccc3)c2)c(O)cc1O	-9	16047	-4	50*	0	0
CC1(C(=O)NC2CCCCC2)CCC(=O)N1Cc1cccs1 (stereo not drawn)	3	5138	-3	-6	1	0
O=C(Cn1cnc2cc([N+](=O)[O-])ccc2c1=O)Nc1ccc2c(c1)OCO2	0	2647	-7	16	-1	0
CN(c1ccccc1)S(=O)(=O)c1cccc(NC(=O)CN2CCCc3ccccc32)c1	-10	20032*	-8	9	1	0
CCN1C(=O)[C@@H]2[C@@H](c3ccc(-c4cc(C(C)=O)cs4)cc3)N3CCC[C@@]3(C(=O)OC)[C@@H]2C1=O	1	4084	-2	36*	10	0
COCCCn1c(C)nc2c(c1=O)c1nc3ccccc3nc1n2CCc1ccccc1	/	/	/	20	36*	/
O=C(Nc1nonc1-c1ccc(Cl)cc1)c1ccccc1	-12	4327	1	-3	3	0
CCOC(=O)Nc1ccc2c(c1)Nc1ccccc1S2	-2	20181*	-4	11	-1	?
COc1ccccc1-n1cc([C@@H]2C[C@H]3CN(c4ccccc4)C(=O)[C@]34CCCN24)cn1	?	28945*	?	-3	1	?
O=C(Nc1ccccc1Cl)N1CCN(c2ccc3nnc(-c4ccc(F)cc4)n3n2)CC1	0	20523*	7	10	2	?
N#Cc1c(C(F)(F)F)cc(-c2ccc(F)cc2)[nH]c1=O	1	2548	2	7	142*	1
COc1cccc(COc2ccc3ccc(=O)oc3c2)c1	-4	4542	23	10	9	0
Cc1cc(C)c(NC(=O)CS(=O)CC(=O)N2CCN(c3ccccc3)CC2)c(C)c1 (stereo not drawn)	-2	16393*	-2	4	-1	0
COc1cc(CC(NC(C)=O)C(=O)NC2CCN(C(=O)C3CC3)CC2)cc(OC)c1 (stereo not drawn)	3	4310	7	-1	9	0
COc1ccccc1NS(=O)(=O)c1cc(C(=O)NCc2cccnc2)ccc1C	-4	?	-6	0	2	3
Cc1cccc(C2NC(=O)c3ccccc3N2)c1 (stereo not drawn)	-1	3307	-1	6	26	0
COc1ccc(/C=C/C(=O)OCCCN(C)C)cc1	-2	2711	-4	8	1	0
COc1cccc(-c2sc3ccccc3c2-c2ccc(OCCN3CCCCC3)cc2)c1	-6	3810	-20	2	1	0
Nc1nonc1-n1nnc(C(=O)N/N=C/c2ccc(Cl)cc2Cl)c1CN1CCCC1	-3	3493	-18	3	1	-1
COC(=O)c1nn(-c2ccccc2)nc1-c1nn(-c2ccccc2)nc1C(=O)OC	-1	3717	-8	-5	-9	1
COc1ccc(OCC(=O)N2CCN(C(=O)c3cccc4ccccc34)CC2)cc1	1	21547*	5	-14	0	3
COC(=O)CC/C(O)=C1\C(=O)CC(C)(C)CC1=Nc1ccccc1OC	-2	2798	-6	13	-2	1
O=C(C1CC1)N1CCC(c2nc(-c3ccc(S(=O)(=O)NCC4CCCO4)cc3)no2)CC1 (stereo not drawn)	-12	19413*	9	11	6	7
CN(C)c1ccc(C=Nc2ccccc2)cc1	1	8933	-13	46*	1	?
O=C(Oc1cccnc1)c1cc(S(=O)(=O)N2CCCCC2)ccc1Cl	0	21012*	7	-8	3	5
SMILES	Anthrax LF inh2	Autofluor counter	BoNT-F LC inh	GDH-TPI inh	FBA Mtb inh	BoNT A protease
CC(=O)c1cccc(N2C(=NC(=O)COc3ccccc3)SC3CS(=O)(=O)CC32)c1 (stereo not drawn)	-2	6218	-2	-5	-11	-2
Cc1cc(C)n2nnnc2c1C#N	2	3840	-5	-1	2	1
COc1cccc(-c2nn(-c3ccc(C)cc3)cc2C(=O)NCC2CCCO2)c1 (stereo not drawn)	2	?	?	8	7	-2
COc1ccc(Oc2ncc(CN3CCN(c4ccccc4)CC3)s2)cc1	-4	?	?	-1	7	0
CN(C)/C=C(/C(=O)c1ccc(Cl)cc1Cl)S(=O)(=O)c1ccc(Cl)cc1	-2	9207	8	2	2	0
COCCn1c(N)c(C(=O)OCc2ccccc2)c2nc3ccccc3nc21	2	20725*	-2	0	+	-1
Cc1ccccc1-n1c2nc(=O)n(C)c(=O)c-2cc2ccccc21	-10	3967	?	21	131*	-1
COc1ccc(C2C(C(=O)N3CCOCC3)=C(C)NC3=C2C(=O)CC(C)(C)C3)cc1O (stereo not drawn)	-2	23700*	-4	13	2	-1
Cc1sc2nc(CN(Cc3ccccc3)C(=O)NC3CCCCC3)[nH]c(=O)c2c1C	5	4141	38*	1	4	4
Cc1c(N=Nc2c(O)[nH]c(=S)[nH]c2=O)c(=O)n(-c2ccccc2)n1C	-7	6979	-18	10	-13	-2
C=CCn1c(SCc2ccc(C#N)cc2)nnc1-c1ccccc1	2	22580*	0	-1	5	0
CC(C)(C)C(=O)N1CCN(c2ccc([N+](=O)[O-])c(-n3nc(-c4ccccc4)c4ccccc4c3=O)c2)CC1	0	10331	-6	11	-6	0
COc1cccc2sc(N3CCN(c4nc5ccccc5s4)CC3)nc12	3	4140	18	2	0	0
CC(C)(C)c1cccc(Oc2nn[nH]n2)c1	-5	7873	-4	8	2	-1
CCCNC(=O)CSc1nc(-c2cccs2)cc(C(F)(F)F)n1	-2	2647	7	27	0	1
Cc1ccc(N(CCCCN2C(=O)c3ccccc3C2=O)C(=O)c2cccc([N+](=O)[O-])c2)cc1	-1	16296*	1	8	1	1
CN(C)C(CNC(=O)/C=C/c1cccc(Cl)c1)c1ccccc1 (stereo not drawn)	2	4358	-1	3	1	0
CCOC(=O)CCC(=O)Nc1ccccc1C(N)=O	-5	22534*	-3	10	-3	?
O=C(C1=C(O)C(=O)N(CCN2CCOCC2)C1c1cccc([N+](=O)[O-])c1)c1cc2ccccc2o1 (stereo not drawn)	4	3944	-3	19	5	0
COc1ccccc1NC(=O)CNC(=O)c1ccccc1C	-1	24190*	-4	1	-1	-3
COc1ccc(-n2c(SCC(=O)NCCC(C)C)nc3ccsc3c2=O)cc1	-3	21316*	5	-3	0	1
COc1ccccc1-n1nnnc1SCc1cc2c(cc1Br)OCO2	-6	3600	13	6	-1	0
CC(NS(=O)(=O)c1ccccc1)C(=O)Nc1nccs1 (stereo not drawn)	-3	8615	0	-6	-1	0
N#Cc1nc(-c2cccs2)oc1NCc1ccccc1	-2	2602	-14	22	+	0
COc1ccc(-n2nnnc2SCC(=O)N2CCCc3ccccc32)cc1OC	-1	3106	-9	3	-3	0
CC(C)OC(=O)c1nn2c(C(F)(F)F)cc(-c3ccc(Br)o3)nc2c1Br	1	20340*	10	0	-2	9

Compound activity: PubChem, several laboratories
